For some assays here: Potency and affinity values are given separately.
Key:
Parameters in all cases: scale not given: direction of the effect not stated beside the values
[1] = target: Protein translocase subunit SecA (Escherichia coli (strain K12)) (UniProt P10408); experiment: Assay to Identify E. coli SecA ATPase Inhibitors; format: functional; settings: 30 µM
[2] = target: T1, Ubiquitin-activating enzyme e1, putative (Leishmania donovani (strain BPK282A1)) (UniProt E9BSI1); experiment: Leishmania donovani Ubiquitin Activating Enzyme (LdE1); format: functional; settings: 30 µM
T1 sequence (whole entry): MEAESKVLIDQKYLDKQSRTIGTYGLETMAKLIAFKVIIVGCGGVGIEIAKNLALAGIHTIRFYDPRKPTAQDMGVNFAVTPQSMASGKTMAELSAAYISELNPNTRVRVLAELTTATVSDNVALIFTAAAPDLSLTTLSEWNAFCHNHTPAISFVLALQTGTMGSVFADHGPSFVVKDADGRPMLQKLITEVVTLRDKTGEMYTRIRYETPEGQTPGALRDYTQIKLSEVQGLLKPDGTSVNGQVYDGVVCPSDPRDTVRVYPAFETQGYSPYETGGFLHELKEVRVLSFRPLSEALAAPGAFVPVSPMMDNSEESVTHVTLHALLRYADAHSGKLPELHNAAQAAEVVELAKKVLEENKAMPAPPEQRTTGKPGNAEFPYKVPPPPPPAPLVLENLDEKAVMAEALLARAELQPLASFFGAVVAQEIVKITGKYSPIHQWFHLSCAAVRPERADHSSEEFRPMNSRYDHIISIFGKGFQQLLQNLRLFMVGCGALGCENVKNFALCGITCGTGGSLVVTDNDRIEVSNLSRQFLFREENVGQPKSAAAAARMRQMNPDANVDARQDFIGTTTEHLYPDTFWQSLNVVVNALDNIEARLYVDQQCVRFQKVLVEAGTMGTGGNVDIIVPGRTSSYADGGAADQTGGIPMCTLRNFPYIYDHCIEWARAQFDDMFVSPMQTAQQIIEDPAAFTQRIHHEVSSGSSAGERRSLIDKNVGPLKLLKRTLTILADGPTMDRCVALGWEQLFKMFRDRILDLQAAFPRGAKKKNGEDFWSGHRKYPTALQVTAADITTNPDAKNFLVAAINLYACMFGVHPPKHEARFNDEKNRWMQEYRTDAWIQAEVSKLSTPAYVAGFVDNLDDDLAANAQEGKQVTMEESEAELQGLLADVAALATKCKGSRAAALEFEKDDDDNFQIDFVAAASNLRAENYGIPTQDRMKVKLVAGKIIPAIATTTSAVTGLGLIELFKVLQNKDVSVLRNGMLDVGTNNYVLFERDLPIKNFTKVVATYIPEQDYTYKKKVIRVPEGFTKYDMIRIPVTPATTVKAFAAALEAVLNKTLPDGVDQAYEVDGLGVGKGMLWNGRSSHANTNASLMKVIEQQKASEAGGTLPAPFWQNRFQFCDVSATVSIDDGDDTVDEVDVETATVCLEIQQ

[3] = target: AMP-activated protein kinase, AMPK (Homo sapiens) (UniProt P54646+O43741+P54619+Q9UGJ0+Q9Y478+Q13131+Q9UGI9); experiment: AMP-dependent Kinase enzyme assay. An in vitro enzyme assay that detects ADP turnover that is directly proportional to AMPK activity. This uses naive AMPK that is activated during the assay with MK-8722; format: functional; settings: 30 µM
[4] = target: Sialic acid-binding Ig-like lectin 9 (Homo sapiens) (UniProt Q9Y336); experiment: Hs-Siglec9 ALPHAscreen SOP 20170721; settings: 10 µM
Trypanosoma cruzi = experiment: Trypanosoma cruzi phosphomannomutase and mannose-1-phosphate guanylyltransferase assay; format: functional; settings: 10 µM
[5] = target: T2, Arginase-2, mitochondrial (Homo sapiens) (UniProt P78540); experiment: in vitro enzyme assay to detect the production of urea directly proportional to the activity of Arginase II; format: functional; settings: 33.3 µM; further: in the data most compounds retested in dose-response had high values
T2 sequence (whole entry): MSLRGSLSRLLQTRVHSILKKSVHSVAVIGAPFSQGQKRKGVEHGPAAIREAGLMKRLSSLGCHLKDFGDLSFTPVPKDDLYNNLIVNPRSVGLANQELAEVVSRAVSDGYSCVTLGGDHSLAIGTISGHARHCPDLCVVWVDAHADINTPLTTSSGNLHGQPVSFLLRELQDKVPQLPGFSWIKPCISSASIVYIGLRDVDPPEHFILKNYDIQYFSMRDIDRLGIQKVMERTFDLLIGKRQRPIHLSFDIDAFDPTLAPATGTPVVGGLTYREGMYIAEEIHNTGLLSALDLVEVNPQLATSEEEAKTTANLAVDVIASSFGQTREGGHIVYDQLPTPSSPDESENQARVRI

[6] = target: T3, Proteasome subunit beta (Trypanosoma cruzi) (UniProt O96673); experiment: Trypanosoma cruzi proteasome chymotrypsin-like activity (TcProtChymo) assay.; further: in the data most compounds retested in dose-response had high values; format: functional; settings: 9.37 µM
T3 sequence (whole entry): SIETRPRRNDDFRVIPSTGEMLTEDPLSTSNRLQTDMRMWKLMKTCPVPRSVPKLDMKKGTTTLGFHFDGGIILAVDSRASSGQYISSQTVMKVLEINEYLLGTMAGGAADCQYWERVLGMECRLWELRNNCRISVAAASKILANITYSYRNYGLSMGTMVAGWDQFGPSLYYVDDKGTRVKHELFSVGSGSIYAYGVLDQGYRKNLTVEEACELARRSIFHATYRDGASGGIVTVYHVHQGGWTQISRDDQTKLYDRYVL

Homo sapiens = species on record: Homo sapiens; experiment: To identify inhibition of the IFN signalling (Jak-Stat) pathway via expression of an eGFP reporter gene under the control of an IFN-stimulated response element (ISRE) containing MxA promoter.; format: functional; settings: 30 µM
[7] = target: T4, Tyrosyl-tRNA synthetase, putative (Trypanosoma cruzi (strain CL Brener)) (UniProt Q4DSP6); experiment: Trypanosoma cruzi tyrosyl tRNA synthetase (TcYRS) _High Tyrosine SOP; format: functional; settings: 30 µM; further: in the data most compounds retested in dose-response had high values
T4 sequence (whole entry): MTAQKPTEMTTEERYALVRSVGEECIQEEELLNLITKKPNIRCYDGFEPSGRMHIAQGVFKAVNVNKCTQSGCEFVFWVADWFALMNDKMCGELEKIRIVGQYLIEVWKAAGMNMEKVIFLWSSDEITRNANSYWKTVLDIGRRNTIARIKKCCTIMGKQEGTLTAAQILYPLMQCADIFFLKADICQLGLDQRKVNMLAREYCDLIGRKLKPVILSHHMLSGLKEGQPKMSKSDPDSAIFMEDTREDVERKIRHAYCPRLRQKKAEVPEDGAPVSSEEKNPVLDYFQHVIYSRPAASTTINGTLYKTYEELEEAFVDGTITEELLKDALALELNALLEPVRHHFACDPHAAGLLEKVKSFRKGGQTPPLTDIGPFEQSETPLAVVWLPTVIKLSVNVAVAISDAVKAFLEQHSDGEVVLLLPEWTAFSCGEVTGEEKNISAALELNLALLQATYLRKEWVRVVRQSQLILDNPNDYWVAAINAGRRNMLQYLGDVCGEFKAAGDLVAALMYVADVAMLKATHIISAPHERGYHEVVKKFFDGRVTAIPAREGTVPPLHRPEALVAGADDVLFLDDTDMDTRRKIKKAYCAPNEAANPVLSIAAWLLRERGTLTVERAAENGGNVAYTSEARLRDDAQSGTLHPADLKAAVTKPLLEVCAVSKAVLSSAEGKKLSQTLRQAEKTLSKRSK

[8] = target: T4, Tyrosyl-tRNA synthetase, putative (Trypanosoma cruzi (strain CL Brener)); experiment: Trypanosoma cruzi tyrosyl tRNA synthetase (TcYRS) SOP; format: functional; settings: 30 µM
[9] = target: Chromo domain-containing protein 1 (Saccharomyces cerevisiae (strain ATCC 204508 / S288c) (Baker's yeast)) (UniProt P32657); experiment: ScCHD-1 Enzyme Inhibition Assay; format: functional; settings: 30 µM; further: in the data most compounds retested in dose-response had high values
Chromo domain-containing protein 1 (Saccharomyces cerevisiae (strain ATCC 204508 / S288c) (Baker's yeast)), sequence (P32657 whole entry, the tested form may be a part): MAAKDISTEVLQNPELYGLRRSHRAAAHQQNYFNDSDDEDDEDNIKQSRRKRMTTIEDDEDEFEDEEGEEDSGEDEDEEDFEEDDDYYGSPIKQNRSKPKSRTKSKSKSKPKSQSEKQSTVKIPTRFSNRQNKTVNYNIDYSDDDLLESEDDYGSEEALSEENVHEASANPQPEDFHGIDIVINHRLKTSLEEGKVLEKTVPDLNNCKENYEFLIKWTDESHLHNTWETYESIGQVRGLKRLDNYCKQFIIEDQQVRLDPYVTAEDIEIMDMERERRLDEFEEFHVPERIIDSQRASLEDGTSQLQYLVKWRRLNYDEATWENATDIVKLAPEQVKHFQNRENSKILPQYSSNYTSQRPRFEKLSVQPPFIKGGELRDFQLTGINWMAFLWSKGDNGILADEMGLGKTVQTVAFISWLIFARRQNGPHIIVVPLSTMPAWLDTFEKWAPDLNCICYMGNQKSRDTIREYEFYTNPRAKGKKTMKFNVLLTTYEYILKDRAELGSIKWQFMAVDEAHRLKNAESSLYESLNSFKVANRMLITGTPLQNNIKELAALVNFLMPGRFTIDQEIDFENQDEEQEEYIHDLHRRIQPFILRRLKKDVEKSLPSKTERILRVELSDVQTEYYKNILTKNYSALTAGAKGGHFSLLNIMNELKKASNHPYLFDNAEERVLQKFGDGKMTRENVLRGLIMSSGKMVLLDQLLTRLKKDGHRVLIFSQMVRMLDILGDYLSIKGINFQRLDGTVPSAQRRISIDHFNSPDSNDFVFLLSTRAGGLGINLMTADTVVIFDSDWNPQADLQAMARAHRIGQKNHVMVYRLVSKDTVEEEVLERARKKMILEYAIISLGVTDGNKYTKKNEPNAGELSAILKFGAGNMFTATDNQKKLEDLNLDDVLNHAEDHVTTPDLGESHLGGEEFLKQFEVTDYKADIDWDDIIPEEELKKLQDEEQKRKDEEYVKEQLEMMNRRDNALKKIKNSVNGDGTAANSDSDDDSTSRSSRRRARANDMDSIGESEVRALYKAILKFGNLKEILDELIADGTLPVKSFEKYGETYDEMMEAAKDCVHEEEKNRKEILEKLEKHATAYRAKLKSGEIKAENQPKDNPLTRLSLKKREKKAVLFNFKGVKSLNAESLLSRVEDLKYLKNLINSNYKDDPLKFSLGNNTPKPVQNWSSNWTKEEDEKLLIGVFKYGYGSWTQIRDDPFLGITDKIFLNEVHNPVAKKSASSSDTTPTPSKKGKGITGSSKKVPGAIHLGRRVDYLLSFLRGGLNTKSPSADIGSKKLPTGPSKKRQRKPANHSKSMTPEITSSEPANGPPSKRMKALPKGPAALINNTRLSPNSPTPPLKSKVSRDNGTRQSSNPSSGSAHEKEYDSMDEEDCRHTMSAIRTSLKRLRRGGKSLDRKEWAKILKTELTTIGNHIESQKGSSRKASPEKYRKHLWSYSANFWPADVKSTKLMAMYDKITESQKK

Protein translocase subunit SecA (Escherichia coli (strain K12)), sequence (P10408 whole entry): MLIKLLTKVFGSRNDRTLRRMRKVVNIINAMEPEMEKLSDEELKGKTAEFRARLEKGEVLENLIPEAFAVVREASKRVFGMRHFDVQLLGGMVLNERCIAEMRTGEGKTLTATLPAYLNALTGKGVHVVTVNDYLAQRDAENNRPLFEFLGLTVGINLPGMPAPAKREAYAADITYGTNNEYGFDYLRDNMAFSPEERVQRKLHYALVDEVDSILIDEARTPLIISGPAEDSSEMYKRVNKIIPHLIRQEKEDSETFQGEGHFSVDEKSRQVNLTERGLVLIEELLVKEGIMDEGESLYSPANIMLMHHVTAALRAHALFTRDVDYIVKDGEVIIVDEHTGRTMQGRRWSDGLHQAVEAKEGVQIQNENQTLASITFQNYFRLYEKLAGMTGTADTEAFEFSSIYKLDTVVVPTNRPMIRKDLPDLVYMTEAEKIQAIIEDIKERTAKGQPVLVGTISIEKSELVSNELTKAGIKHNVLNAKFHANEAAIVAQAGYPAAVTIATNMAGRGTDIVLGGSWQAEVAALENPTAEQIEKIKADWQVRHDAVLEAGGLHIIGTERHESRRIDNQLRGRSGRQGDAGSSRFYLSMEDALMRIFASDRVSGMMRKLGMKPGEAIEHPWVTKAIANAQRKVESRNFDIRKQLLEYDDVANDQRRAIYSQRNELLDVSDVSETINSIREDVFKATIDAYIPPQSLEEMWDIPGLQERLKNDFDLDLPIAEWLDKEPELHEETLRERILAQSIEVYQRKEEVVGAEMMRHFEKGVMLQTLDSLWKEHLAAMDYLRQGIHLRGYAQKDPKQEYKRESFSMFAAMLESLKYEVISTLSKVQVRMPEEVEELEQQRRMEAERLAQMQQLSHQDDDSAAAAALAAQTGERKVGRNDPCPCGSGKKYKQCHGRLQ
Sialic acid-binding Ig-like lectin 9 (Homo sapiens), sequence (Q9Y336 whole entry): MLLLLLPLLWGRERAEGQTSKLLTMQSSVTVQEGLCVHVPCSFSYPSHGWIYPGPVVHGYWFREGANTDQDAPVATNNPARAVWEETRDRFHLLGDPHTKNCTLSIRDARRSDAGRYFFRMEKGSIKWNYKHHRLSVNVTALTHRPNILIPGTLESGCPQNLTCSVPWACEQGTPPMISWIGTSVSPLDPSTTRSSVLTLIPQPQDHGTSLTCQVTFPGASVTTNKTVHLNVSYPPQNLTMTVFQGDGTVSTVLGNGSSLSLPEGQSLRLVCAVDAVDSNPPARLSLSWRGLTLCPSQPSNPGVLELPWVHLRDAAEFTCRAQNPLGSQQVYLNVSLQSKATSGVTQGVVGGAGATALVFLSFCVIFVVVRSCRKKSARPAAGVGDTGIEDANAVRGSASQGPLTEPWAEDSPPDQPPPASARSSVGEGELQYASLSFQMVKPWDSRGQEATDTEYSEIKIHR

Structure (SMILES) | Percent Effect [1] [%] | Percent Effect [2] [%] | Percent Effect [3] [%] | Percent Effect [4] [%] | Percent Effect (Trypanosoma cruzi) [%] | Percent Effect [5] [%] | Percent Effect [6] [%] | Percent Effect (Homo sapiens) [%] | Percent Effect [7] [%] | Percent Effect [8] [%] | Percent Effect [9] [%]
Cc1cnn(CC2CCCN2CC(=O)N(C)CCC#N)c1 (stereo unspecified) | -1.24 | -5.41 | -5.26 | 5.88 | -0.386 | -0.476 | 11.4 | -14.1 | -2.65 | -2.44 | 91.2
c1cnnc(N2CCCC(NCc3ccc(-n4ccnc4)cc3)C2)c1 (stereo unspecified) | -1.81 | 2.6 | 5.74 | 12 | -0.49 | 1.9 | 8.33 | 3.55 | 0.952 | 0 | -13.3
CCOC(=O)[C@]12CCCN(Cc3nccs3)C[C@H]1CN(CCN(C)C)C2 | -2.1 | 13 | 1.26 | -3.57 | -0.493 | 7.1 | 16.2 | 8.87 | 2.12 | 8.97 | -10.9
Cc1ccc(C(C)NC(=O)Nc2ccccc2CN2CCOCC2)o1 (stereo unspecified) | -5.3 | 5.41 | -1.54 | 9.05 | -2.64 | -5.21 | 9.19 | -2.32 | 7.53 | 8.64 | -0.483
O=C(NCCOc1ncc(Cl)cc1Cl)c1ccncc1F | -4.54 | 2.7 | 2.46 | -3.73 | 5.08 | -2.08 | 17.8 | 8.71 | 5.94 | 8.54 | -7.35
O=C(NCC1CCOC1)N1CCN(Cc2ccc3c(c2)CCO3)CC1 (stereo unspecified) | -2.3 | 15.8 | -4.31 | -5.79 | 2.33 | -5.4 | 4.99 | -17.4 | 9.36 | 23.5 | -7.08
CCC(=O)N1CCC2(CC1)c1nc[nH]c1CCN2S(C)(=O)=O | -5.57 | 12.5 | -6.81 | 9.02 | 4.18 | 23 | 11.8 | 13.6 | 5.26 | 10.3 | -5.69
CCOC(=O)N1CCN(C(=O)CCn2ccc3c(OC)cccc32)CC1 | -0.914 | 0 | -4.91 | 2.66 | -6.91 | -10.7 | 15.8 | 35 | 2.13 | -2.6 | -1.25
O=C(C1CCC1)N1CCCC1c1nnc2n1CCCCC2 (stereo unspecified) | -0.546 | 13.5 | -1.97 | -4.28 | 2.34 | 33.3 | 9.89 | 27.9 | 11.9 | 15.8 | 2.32
O=C(C1=CCCC1)N1CCC[C@]2(C[C@@H](OCc3ccncc3)CO2)C1 | 1.57 | 10.7 | 4.23 | 8.61 | -1.93 | -19.2 | 7.69 | -6.85 | 5.21 | 22.5 | -9.61
CN(C)C(=O)N1C[C@@H]2CC[C@H](C1)N(C(=O)CCCn1cncn1)C2 | -2.38 | 2.7 | 0.473 | 0.611 | 1.74 | 1.43 | 19 | -5.66 | 8.99 | 21.9 | -3.6
Cc1noc(CN2CCN(Cc3cccs3)CC2)n1 | -0.284 | 15.6 | 3.17 | -3.65 | -5.24 | 4.27 | 0.845 | 22.4 | 6.8 | 19.5 | -5.19
COCC1CN(C(=O)c2ccoc2C)Cc2nccn2C1 (stereo unspecified) | -6.75 | 0 | 10.2 | -5.59 | -6.3 | 0.233 | 2.03 | 12.3 | -3.19 | 1.28 | -4.85
CNc1cc(C)nc(C2CN(Cc3ccc(C)nc3)CCO2)c1 (stereo unspecified) | -2.49 | 4.05 | 9.63 | -3.85 | -1.19 | -0.696 | 4.84 | 0.717 | 3.23 | 3.9 | -10.8
CNC(=O)N1CCc2cc(C(=O)N(C)C)c(NCC3CC3)nc2CC1 | -4.82 | 8.11 | -2.71 | 2.07 | -4.4 | -0.248 | 10.7 | 18.6 | 6.45 | 16.1 | -1.72
Cc1cc(C)c2cc(CNCc3ccccc3)c3nn(C)c(=O)n3c2c1 | -8.18 | 9.46 | -1.18 | 8.69 | 2.96 | -2.09 | 10.3 | 13.4 | 4.3 | 3.9 | -30.5

Reference: ChEMBL document CHEMBL3988442, “University of Dundee, Small-Polar-MMV Screening Library” (2021)
